# Activity calls are given as the source filed them. Rule for the calls: active = hit-call score of the fitted dose curve at least 0.9, where 1 is the maximum; inactive = score below 0.9.
# Tests used:
# [1] = APR_HepG2_CellCycleArrest_24hr: Apredica 24-hour HepG2 Assay for Cell Cycle Arrest (AID 2282905); settings: imaging, actives raise or lower the signal;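 note: cell cycle arrest scored as ratio of 2N to 4N nuclear DNA content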
# How it was run: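 Compounds at 0.39–200 uM (0.5% DMSO) for 24 h, then fixed and Hoechst 33342 stained. Cell-cycle analysis of nuclear DNA content by high-content imaging, fitted bidirectionally versus DMSO.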
# [2] = APR_HepG2_NuclearSize_24hr: Apredica 24-hour HepG2 Assay for Nuclear Size (AID 2282907); settings: high-content imaging, actives raise or lower the signal
# How it was run: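 HepG2 cells exposed 24 h to compounds at 0.39–200 uM (0.5% DMSO), fixed, Hoechst 33342 stained and imaged at 20x; nuclear diameter measured by automated image analysis, fitted bidirectionally against DMSO controls.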
# [3] = APR_HepG2_CellLoss_24hr: Apredica 24-hour HepG2 Assay for Cell Loss (AID 2282908); settings: high-content imaging;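 for AC50: fit in both directions so a hit may be cell loss or gain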
# How it was run: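 HepG2 cells exposed 24 hr to 0.39–200 uM compound in duplicate at 0.5% v/v final DMSO. Cells fixed in 3.7% formaldehyde and Hoechst 33342-stained. Cell number came from nuclear imaging at 20x. Bidirectional fit versus DMSO.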
# [4] = APR_HepG2_MicrotubuleCSK_24hr: Apredica 24-hour HepG2 Assay for Microtubule CSK Stabilty (AID 2282909); settings: HepG2 microtubule cytoskeleton imaging, actives raise or lower the signal
# How it was run: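 HepG2 cells were treated 24 hr with compound at 0.39–200 uM in duplicate (0.5% DMSO final), then fixed and permeabilized. Alpha-tubulin immunofluorescence was imaged by high-content microscopy, with bidirectional fitting against DMSO and taxol as positive control.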
# [5] = APR_HepG2_MitoticArrest_24hr: Apredica 24-hour HepG2 Assay for Mitotic Arrest (AID 2282910); settings: high-content imaging, actives raise or lower the signal
# How it was run: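 HepG2 cells, 24 h exposure at 0.39-200 uM (10 concentrations, duplicate, 0.5% DMSO). Fixed, stained for phospho-histone H3 with Hoechst; imaged by high-content microscopy, bidirectional fit versus DMSO.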
# [6] = APR_HepG2_MitoMembPot_24hr: Apredica 24-hour HepG2 Assay for Mitochondrial Membrane Potential (AID 2282911); settings: imaging, actives raise or lower the signal
# How it was run: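 Human hepatoma HepG2 cultures received ten compound concentrations up to 200 uM for 24 hr. Membrane-potential dye signal, captured by automated fluorescence microscopy, was scored for gain or loss against DMSO controls.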
# [7] = APR_HepG2_MitoMass_24hr: Apredica 24-hour HepG2 Assay for Mitochondrial Mass (AID 2282912); settings: high-content imaging, actives raise or lower the signal
# How it was run: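 HepG2 cells exposed 24 hr to 0.39–200 uM compound, 0.5% v/v DMSO, in duplicate. Stained before fixation with 250 nM MitoTracker Red CMXRos for 30 min, then imaged at 20x with Hoechst nuclei. Fitted in both directions against DMSO.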
# [8] = APR_HepG2_p53Act_24hr: Apredica 24-hour HepG2 Assay for p53 Activation (AID 2282913); settings: high-content imaging, actives raise or lower the signal;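 note: p53 protein immunofluorescence averaged per cell in HepG2 with Hoechst nuclei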
# How it was run: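 Automated fluorescence imaging quantifies p53 immunostaining in HepG2 cells after a 24 hr exposure (0.39–200 uM, duplicate, 0.5% DMSO). Nuclei are located by Hoechst 33342 staining.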
# [9] = APR_HepG2_CellCycleArrest_72hr: Apredica 72-hour HepG2 Assay for Cell Cycle Arrest (AID 2282914); settings: high-content imaging, actives raise or lower the signal
# How it was run: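 Cell cycle arrest in HepG2 was scored from nuclear DNA content after 72 hr compound treatment (0.39–200 uM). Activity, either gain or loss, was fitted against the DMSO baseline.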
# [10] = APR_HepG2_CellLoss_72hr: Apredica 72-hour HepG2 Assay for Cell Loss (AID 2282915); settings: high-content imaging
# How it was run: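 HepG2 cells exposed 72 h to compound at 0.39–200 uM (10 concentrations, duplicate) in 0.5% DMSO. Fixed with 3.7% formaldehyde and Hoechst 33342-stained. Imaged at 20x; nuclear count gives cell number, fitted bidirectionally versus DMSO.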
# [11] = APR_HepG2_MitoMembPot_72hr: Apredica 72-hour HepG2 Assay for Mitochondrial Membrane Potential (AID 2282917); settings: imaging, actives raise or lower the signal
# How it was run: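 HepG2 cells dosed 72 hr with compound at 0.39–200 uM in duplicate, 0.5% v/v DMSO final. Mitochondria stained with 250 nM MitoTracker Red CMXRos for 30 min before formaldehyde fixation, imaged by high-content fluorescence; bidirectional fit versus DMSO.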
# [12] = APR_HepG2_MitoticArrest_72hr: Apredica 72-hour HepG2 Assay for Mitotic Arrest (AID 2282918); settings: high-content imaging, actives raise or lower the signal
# How it was run: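 Mitotic arrest in HepG2 is scored from phospho-histone H3 staining after 72 hr dosing across 0.39–200 uM, with DMSO at 0.5% v/v. Nuclei are identified by Hoechst 33342 and fluorescence intensity is quantified per cell.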
# [13] = APR_HepG2_MicrotubuleCSK_72hr: Apredica 72-hour HepG2 Assay for Microtubule CSK Stabilty (AID 2282919); settings: HepG2 microtubule cytoskeleton, high-content imaging, actives raise or lower the signal
# How it was run: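 HepG2 cells were exposed 72 hr to compound at 0.39–200 uM in duplicate (0.5% DMSO final), then fixed and permeabilized. Alpha-tubulin immunofluorescence was imaged by high-content microscopy, with bidirectional fitting against DMSO and taxol as positive control.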
# [14] = APR_HepG2_P-H2AX_24hr: Apredica 24-hour HepG2 Assay for H2AX Phosphorylation (AID 2282920); settings: high-content imaging, actives raise or lower the signal
# How it was run: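 Signal comes from a FITC-labeled secondary detecting phospho-histone H2A.x in fixed HepG2 cells, quantified by automated imaging at 20x. Dosing ran 24 hr across 0.39–200 uM with 0.5% v/v DMSO.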
# [15] = APR_HepG2_StressKinase_72hr: Apredica 72-hour HepG2 Assay for Stress Kinase (AID 2282921); settings: HepG2 stress kinase (phospho-c-Jun) imaging, actives raise or lower the signal
# How it was run: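 HepG2 cells treated 72 hr with 0.39–200 uM compound, 0.5% v/v DMSO, duplicate wells. After formaldehyde fixation and Triton permeabilization, stained with anti-phospho-c-Jun (1:500) and Cy3 secondary, imaged at 20x. Fitted in both directions against DMSO.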
# [16] = APR_HepG2_StressKinase_24hr: Apredica 24-hour HepG2 Assay for Stress Kinase (AID 2282922); settings: HepG2 stress kinase (phospho-c-Jun) imaging, actives raise or lower the signal
# How it was run: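 HepG2 cells exposed 24 h to 0.39–200 uM compound in duplicate (0.5% v/v DMSO final). Cells fixed in 3.7% formaldehyde, permeabilized and immunostained for phospho-c-Jun; read by high-content fluorescence imaging, fitted bidirectionally against DMSO.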
# [17] = APR_HepG2_p53Act_72hr: Apredica 72-hour HepG2 Assay for p53 Activation (AID 2282923); settings: high-content imaging, actives raise or lower the signal;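 note: average cellular p53 protein immunofluorescence intensity in HepG2 cells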
# How it was run: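 HepG2 cells exposed 72 h to 0.39–200 uM in 0.5% DMSO, duplicates. Fixed, permeabilized cells immunostained for p53 (Cy5) with Hoechst; imaged at 20x, fluorescence analyzed bidirectionally against DMSO.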
# [18] = APR_HepG2_NuclearSize_72hr: Apredica 72-hour HepG2 Assay for Nuclear Size (AID 2282925); settings: high-content imaging, actives raise or lower the signal
# How it was run: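 HepG2 cells dosed 72 h at 0.39–200 uM (10 concentrations, duplicate) in 0.5% v/v DMSO final. Fixed, Hoechst 33342-stained nuclei imaged; nuclear diameter measured by automated image analysis. Bidirectional fit versus DMSO.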
# [19] = APR_HepG2_MitoMass_72hr: Apredica 72-hour HepG2 Assay for Mitochondrial Mass (AID 2282924); settings: high-content imaging, actives raise or lower the signal;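 note: MitoTracker Red CMXRos stain intensity per cell imaged as mitochondrial mass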
# How it was run: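 HepG2 cells dosed 72 hr at 0.39–200 uM (0.5% DMSO), in duplicate. MitoTracker Red CMXRos 250 nM loaded 30 min before formaldehyde fixation; high-content fluorescence imaging, bidirectional fit versus DMSO.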
# [20] = APR_HepG2_P-H2AX_72hr: Apredica 72-hour HepG2 Assay for H2AX Phosphorylation (AID 2282916); settings: imaging, actives raise or lower the signal;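 note: phospho-histone H2A.x immunostain intensity per cell marking DNA damage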
# How it was run: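 HepG2 cells treated 72 h at 0.39–200 uM, 0.5% DMSO final, duplicates. Formaldehyde-fixed, Triton-permeabilised, immunostained for phospho-H2A.x with Hoechst; fluorescence imaged at 20x, bidirectional fit versus DMSO.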
smiles,measurement,setting,value
O=C1CCC(N2C(=O)c3ccccc3C2=O)C(=O)N1 (stereo not given),outcome,[1],inactive
same,outcome,[2],inactive
same,outcome,[3],inactive
same,outcome,[4],inactive
same,outcome,[5],inactive
same,outcome,[6],inactive
same,outcome,[7],inactive
same,outcome,[8],inactive
same,outcome,[9],inactive
same,outcome,[10],inactive
same,outcome,[11],inactive
same,outcome,[12],inactive
same,outcome,[13],inactive
same,outcome,[14],inactive
same,outcome,[15],inactive
same,outcome,[16],inactive
same,outcome,[17],inactive
same,outcome,[18],inactive
COc1cccc(-c2ccc(/C=C\CN3CCCCCC3)cc2Cl)c1,AC50,[1],87.1 µM (active)
same,AC50,[2],59.5 µM (active)
same,AC50,[3],74.8 µM (active)
same,outcome,[4],inactive
same,AC50,[5],28.5 µM (active)
same,outcome,[6],inactive
same,AC50,[7],23.8 µM (active)
same,AC50,[8],30.8 µM (active)
same,AC50,[9],84.2 µM (active)
same,AC50,[10],28.6 µM (active)
same,AC50,[12],17.6 µM (active)
same,outcome,[13],inactive
same,AC50,[14],48.9 µM (active)
same,AC50,[15],32.3 µM (active)
same,AC50,[16],69.3 µM (active)
same,AC50,[17],22.5 µM (active)
same,AC50,[18],62 µM (active)
CCCCC(CC)COC(=O)c1ccc(C(=O)OCC(CC)CCCC)cc1 (stereo not given),outcome,[1],inactive
same,outcome,[2],inactive
same,outcome,[3],inactive
same,outcome,[4],inactive
same,outcome,[5],inactive
same,outcome,[6],inactive
same,outcome,[7],inactive
same,outcome,[8],inactive
same,AC50,[9],32.4 µM (active)
same,outcome,[10],inactive
same,outcome,[11],inactive
same,outcome,[12],inactive
same,outcome,[13],inactive
same,outcome,[14],inactive
same,outcome,[16],inactive
same,outcome,[17],inactive
same,outcome,[19],inactive
same,outcome,[18],inactive
C=CC(=C)CCC=C(C)C,outcome,[1],inactive
same,outcome,[2],inactive
same,outcome,[3],inactive
same,outcome,[4],inactive
same,outcome,[5],inactive
same,outcome,[6],inactive
same,outcome,[7],inactive
same,outcome,[8],inactive
same,outcome,[9],inactive
same,outcome,[10],inactive
same,outcome,[11],inactive
same,outcome,[12],inactive
same,outcome,[13],inactive
same,outcome,[14],inactive
same,outcome,[16],inactive
same,outcome,[17],inactive
same,outcome,[18],inactive
Cc1ccc(C)c(O)c1,outcome,[1],inactive
same,outcome,[2],inactive
same,outcome,[3],inactive
same,outcome,[5],inactive
same,outcome,[6],inactive
same,outcome,[7],inactive
same,outcome,[8],inactive
same,outcome,[9],inactive
same,outcome,[10],inactive
same,outcome,[20],inactive
same,outcome,[11],inactive
same,outcome,[12],inactive
same,outcome,[13],inactive
same,outcome,[14],inactive
same,outcome,[15],inactive
same,outcome,[16],inactive
same,outcome,[17],inactive
same,outcome,[18],inactive
CCCC(=O)OCC,outcome,[1],inactive
same,outcome,[2],inactive
same,outcome,[3],inactive
same,outcome,[5],inactive
same,outcome,[6],inactive
same,outcome,[7],inactive
same,outcome,[8],inactive
same,outcome,[9],inactive
same,outcome,[10],inactive
same,outcome,[11],inactive
same,outcome,[12],inactive
same,outcome,[13],inactive
same,outcome,[14],inactive
same,outcome,[15],inactive
same,outcome,[16],inactive
same,outcome,[17],inactive
same,outcome,[18],inactive

# Reference: PubChem BioAssay (EPA / NIEHS)
